# From PubChem BioAssay (Tox21)
# Records with an inconclusive call do not appear. Where a call stands in place of a potency, no number is given. The source made the active and inactive calls. The call rests on the fitted dose curve; in most records, active means well fitted inhibition curve with a large enough effect in the signal ratio in the repeat runs, with a control signal flat; inconclusive means weak or mixed curves, or effect the other way; inactive means flat fitted curve, though single readings scatter; the % refers to the signal ratio.
# Biological target: D(2) dopamine receptor (Homo sapiens) (UniProt P14416)
# Sequence (P14416 whole entry, looked up): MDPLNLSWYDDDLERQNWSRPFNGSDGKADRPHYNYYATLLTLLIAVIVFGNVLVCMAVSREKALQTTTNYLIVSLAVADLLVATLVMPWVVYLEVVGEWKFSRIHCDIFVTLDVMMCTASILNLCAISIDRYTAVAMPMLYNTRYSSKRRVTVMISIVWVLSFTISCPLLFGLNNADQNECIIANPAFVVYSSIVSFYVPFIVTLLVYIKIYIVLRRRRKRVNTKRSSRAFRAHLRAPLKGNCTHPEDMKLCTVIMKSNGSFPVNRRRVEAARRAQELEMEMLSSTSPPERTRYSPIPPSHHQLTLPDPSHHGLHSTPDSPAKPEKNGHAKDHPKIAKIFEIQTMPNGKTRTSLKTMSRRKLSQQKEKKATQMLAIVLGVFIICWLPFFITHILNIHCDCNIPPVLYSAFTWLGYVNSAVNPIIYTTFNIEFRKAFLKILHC
# Assay: Dopamine D2 receptor (DRD2) small molecule antagonists, cell-based qHTS assay (AID 1963595)
# Details: HEK293-DRD2 cAMP HTRF antagonist mode; series mostly up to 92.4 µM
# Text: National Center for Advancing Translational Sciences [NCATS]
# Division of Preclinical Innovation [DPI]
# U.S. Environmental Protection Agency [EPA]
# National Institutes of Environmental Health Sciences [NIEHS]
# National Toxicology Program [NTP]
# U.S. Food and Drug Administration [FDA]
# DRD2 is the D2 subtype of the dopamine receptor, which is coupled to Gi subtype of G protein-coupled receptor. This G protein-coupled receptor inhibits adenylyl cyclase activity. The DRD2-HEK293 cell line stably expressing D2 dopamine receptor can be used for screening agonists and antagonists of interactions between D2 and its ligands. The Hek293-DRD2 cAMP assay is based on HTRF technology. It measures changes of cAMP accumulation in response to Gi coupled GPCR activation or inhibition.
# Tox21 Assay Protocol Summary:
# DRD2-Hek293 cells were dispensed at 600 cells/3uL/well in 1536-well white plates using a Multidrop Dispenser. After the assay plates were incubated at a 37 C/5% CO2 incubator for 24 h, 1 uL of Ro20-1724 at final concentration of 0.1 mM was transferred to the assay plate by a Flying Reagent Dispenser. Following Ro20-1724 addition, 23 nL of compound dissolved in DMSO, positive controls or DMSO only was added to the assay plates via Wako pintool station. The assay plates were incubated at room temperature for 10 min. Next, 1 uL of mixture of NKH477 (final concentration at 200 nM) and quinpirole (final concentration at 12 nM) was added into the plates. After the assay plates were incubated at room temperature for an additional 30 min, 2.5 ul/well of cAMP-d2 and 2.5 ul/well of anti-cAMP-cryptate were added respectively into the assay plates using a Flying Reagent Dispenser. The plates were incubated at room temperature for 1 h. The fluorescence intensity in the plates was measured at 340 nm excitation and 665 & 620 nm emission by an Envision plate reader.
Compound,Potency,"activity change, negative = inhibition"
C=C(C)[C@@H]1CC[C@@H](C)C[C@@H]1O,inactive,–
CC(C)CC(O)Cc1ccccc1 (stereo not given),inactive,–
CC(C)(Oc1ccc(CCNC(=O)c2ccc(Cl)cc2)cc1)C(=O)O,inactive,–
c1cc(C(c2ccc(OCC3CO3)cc2)C(c2ccc(OCC3CO3)cc2)c2ccc(OCC3CO3)cc2)ccc1OCC1CO1 (stereo not given),inactive,–
CCCCCCCCCCCCOCCO,inactive,–
N#C[C@@H]1C[C@@H]2C[C@@H]2N1C(=O)[C@@H](N)C12CC3CC(CC(O)(C3)C1)C2,inactive,–
CC(C)CCCCCOC(=O)CCS,inactive,–
O=c1[nH]c(=O)n([C@H]2CCCO2)cc1F,inactive,–
CC(C)[C@@H]1CC[C@@H](C)CC1=O,inactive,–
CCc1cccc(CC)c1NC(=O)C(=O)O,inactive,–
CCCCCCCCCC/C=C/C#N,inactive,–
C=C(c1ccc(C(=O)O)cc1)c1cc2c(cc1C)C(C)(C)CCC2(C)C,inactive,–
CC(=O)/C=C/c1ccco1,inactive,–
CO[Si](CCCNCCC[Si](OC)(OC)OC)(OC)OC,inactive,–
CCCCOC(=O)CCS,inactive,–
Cc1ncsc1CCO,inactive,–
Oc1ccc(O)c2c(O)cccc12,inactive,–
O=C1C(c2[nH]c3ccc(S(=O)(=O)O)cc3c2O)=Nc2ccc(S(=O)(=O)O)cc21,inactive,–
ON(Cc1ccccc1)Cc1ccccc1,inactive,–
COC(=O)C1=C(C)NC(C)=C(C(=O)OCCN(C)Cc2ccccc2)C1c1cccc([N+](=O)[O-])c1 (stereo not given),inactive,–

Compound,Potency,"activity change, negative = inhibition"
O=C(O)CN(CCN(CC(=O)O)CC(=O)O)CCN(CC(=O)O)CC(=O)O,–,6.7% [at 18.9 µM] (inactive)
N=C(N)c1ccc2cc(OC(=O)c3ccc(N=C(N)N)cc3)ccc2c1,inactive,–
C=CCCC=C,inactive,–
CN1Cc2c(N)cccc2C(c2ccccc2)C1 (stereo not given),inactive,–
Cn1cnc2c(F)c(Nc3ccc(Br)cc3Cl)c(C(=O)NOCCO)cc21,inactive,–
CCCCCCCCCCC,inactive,–
CCOCCOCCOCCO,inactive,–
CC(C)c1ccc2c(C(C)C)cc(C(C)C)c(S(=O)(=O)O)c2c1,inactive,–
CC1CCC(C(C)C)C(O)C1 (stereo not given),inactive,–
CCC(=O)OC(C)c1ccccc1 (stereo not given),inactive,–
NC(=O)NNC(N)=O,inactive,–
O=C1OC(=O)c2ccccc21,inactive,–
CCC(C)(C)CC,inactive,–
O=C(O)CCC(=O)Nc1ccc(S(=O)(=O)Nc2nccs2)cc1,inactive,–
CCCSSCCC,inactive,–
O=C(Cl)c1ccc(C(=O)Cl)cc1,inactive,–
O=S(=O)(O)CC(O)CCl (stereo not given),inactive,–
CC(C)COC(=O)c1ccccc1O,inactive,–
CCCCCCCCCOCC1CO1 (stereo not given),inactive,–
CC(C#N)(CCC(=O)O)N=NC(C)(C#N)CCC(=O)O (stereo not given),inactive,–
